± gives the standard deviation.
These sequences were tested on MILI (PIWIL2) piRISC loaded with L1MC piRNA (26 nt) (assay: pre-steady-state target cleavage rate (min^-1); guide: L1MC piRNA 5'p-UAACUAAAUACUAUGCAAGCUGUAGG; MIWI and MILI are mouse PIWI proteins and EfPiwi is from a freshwater sponge; tags in brackets are library labels; higher = faster piRNA-guided slicing of the target). Settings: auxiliary factor: 500 nM mouse GTSF1.
How it was run: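 The method was Cleave-'n-Seq, in which uncleaved targets from a transcribed, DNA-blocked target RNA library were sequenced after exposure to active affinity-purified piRISC carrying one synthetic guide, with or without GTSF1 partner protein. Reactions contained 0.1 nM library, 1 nM piRISC and, where present, 500 nM GTSF1 in HEPES–potassium acetate buffer at 33 °C for 0–8 or 0–960 min. Reads were normalised to depth and to weakly complementary targets, three trials were pooled, and k3 was capped at 0.0001 min^-1. The pre-steady-state cleavage rate came from a burst-and-steady-state fit.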
With UCCUGGAACAGCUUGCAUAGUAUUUAUUA the “pre-steady-state target cleavage rate” value was 0.046 ± 0.014. With UCCUGGAUGUCGAAGCAUAGUACUUAGUUA the “pre-steady-state target cleavage rate” value was 0.00746 ± 0.0031. UCCUGCUACAGCAAGCAUAGUAUUUACAAA was tested, and the “pre-steady-state target cleavage rate” value was 0.191 ± 0.055. UCCUGGAUCAGCUUGCAUACUAUUUACAAA was tested, and the “pre-steady-state target cleavage rate” value was 0.0104 ± 0.0042. In the case of UCCUGGAUCAGCUUGCAUACUAUUUAGAUA, the “pre-steady-state target cleavage rate” value is reported as 0.0139 ± 0.0058. In the case of UCCUCCUACAGCUUGCAUAGUUAAUUCAAA, the “pre-steady-state target cleavage rate” value is reported as 0.0506 ± 0.016. For UCCUGGAACAGCUUGCAUAGUAUAUAGAUA, the “pre-steady-state target cleavage rate” value was 0.0877 ± 0.022. For UCCUGGAUGUCCUUGCAUAGUAAAUAGUAA, the “pre-steady-state target cleavage rate” value was 0.00932 ± 0.0037. In the case of UCCUGGAUGAGCUACGAUAGUAUUUAGUUA, the “pre-steady-state target cleavage rate” value is reported as 0.00662 ± 0.0035. UCCUGGAUGAGCUUGCAUAGUAUUUCGUUA was tested, and the “pre-steady-state target cleavage rate” value was 0.0995 ± 0.028. For UCCUGCUACAGCUUGCAAUGUAUUUUCAAA, the “pre-steady-state target cleavage rate” value was 0.00975 ± 0.0041. In the case of UCCUGGAUGUCGUUGCAUAGUUUUUAGUAA, the “pre-steady-state target cleavage rate” value is reported as 0.00481 ± 0.004. For UCCUGGAAGUCCUUGCAUAGUAUUUUCAAA, the “pre-steady-state target cleavage rate” value was 0.0197 ± 0.0079. For UCCUGGAUCUCGUUGCAUAGUAUUUAGAAA, the “pre-steady-state target cleavage rate” value was 0.141 ± 0.024. In the case of UCCUGGAUGUCGAAGCAUAGUAUUAAGUAA, the “pre-steady-state target cleavage rate” value is reported as 0.0172 ± 0.0065. For UCCUGGAUGUCGUUGCAAAGUAUUUUGUUA, the “pre-steady-state target cleavage rate” value was 0.0092 ± 0.0056. In the case of UCCUGGAUGUGCUUGCAAAGUAUUUAGAUA, the “pre-steady-state target cleavage rate” value is reported as 0.0284 ± 0.008. In the case of UCCUGGUACUGCUUGCAUAGUAUUUACUUA, the “pre-steady-state target cleavage rate” value is reported as 0.0201 ± 0.0085. UCCUGGAACUCGUUGCAUAGUAUUUUCAAA was tested, and the “pre-steady-state target cleavage rate” value was 0.0397 ± 0.011. With UCCUGGAUGUCCUUGCUUAGAAUUUAGUUA the “pre-steady-state target cleavage rate” value was 0.00442 ± 0.004. For UCCUGGUACAGCUUGCAUAGUAAAUAGUAA, the “pre-steady-state target cleavage rate” value was 0.151 ± 0.045. In the case of UCCUGGAUGACGAUGCAUAGUAUUUACAAA, the “pre-steady-state target cleavage rate” value is reported as 0.0245 ± 0.011. UCCUGGAUCACCUUGCAUAGUUUUUAGUUA was tested, and the “pre-steady-state target cleavage rate” value was 0.016 ± 0.0061. UCCUGCUACAGCAACCAUAGUAUUUAGUUA was tested, and the “pre-steady-state target cleavage rate” value was 0.305 ± 0.04. In the case of UCCUGGAUGAGCUUGCAUAGUAUUAUCUUA, the “pre-steady-state target cleavage rate” value is reported as 0.00985 ± 0.0048. UCCUGGAUGUCGAUGCAUAGUAUUUAGAUA was tested, and the “pre-steady-state target cleavage rate” value was 0.0384 ± 0.011. With UCCUGGAUGUCGAAGCAUAGUAUUUAUUUA the “pre-steady-state target cleavage rate” value was 0.0073 ± 0.0034. With UCCUGGAACAGCAUGCAUAGUAUUUUCAAA the “pre-steady-state target cleavage rate” value was 0.066 ± 0.018. In the case of UCCUGGAUGUGCUUGCAUAGUAUUUAGAUA, the “pre-steady-state target cleavage rate” value is reported as 0.0576 ± 0.014. For UCCUGGAUGUCGUACCAUAGUAUUUAGUUA, the “pre-steady-state target cleavage rate” value was 0.0168 ± 0.0047. For UCCUGGUACAGCUUGCAUACUAUAUAGUUA, the “pre-steady-state target cleavage rate” value was 0.0326 ± 0.013. For UCCUGGAACAGCUUGCUAAGUAUUUAGAAA, the “pre-steady-state target cleavage rate” value was 0.0282 ± 0.01. For UCCUGGUACAGCUUGGAUAGAAUUUAGUUA, the “pre-steady-state target cleavage rate” value was 0.0709 ± 0.025. UCCUGCUACAGCUUGCAUAGUAAAAAGAAA was tested, and the “pre-steady-state target cleavage rate” value was 0.0111 ± 0.0048. UCCUGGAUGUCCUUGCAUAGUAUUUCGUUA was tested, and the “pre-steady-state target cleavage rate” value was 0.0489 ± 0.017. With UCCUGGAUGUCGAAGCAUAAUAUUUAGUUA the “pre-steady-state target cleavage rate” value was 0.0097 ± 0.0039.

Reference: the supplement of paper PMC10338343
